# Results published in ChEMBL document CHEMBL3988442, “University of Dundee, Small-Polar-MMV Screening Library” (2021).
# How the values were obtained:
# [1] = molecular target: T1, Aspartate--tRNA(Asp/Asn) ligase (Mycobacterium tuberculosis (strain ATCC 25618 / H37Rv)) (UniProt P9WFW3); experiment: Assay for Asp RNA synthetase-1 from Mycobacterium tuberculosis; type: functional; parameters: scale not given: direction of the effect not stated beside the values; settings: 30 µM; also: in the data most compounds retested in dose-response had high values
# T1 sequence (whole entry): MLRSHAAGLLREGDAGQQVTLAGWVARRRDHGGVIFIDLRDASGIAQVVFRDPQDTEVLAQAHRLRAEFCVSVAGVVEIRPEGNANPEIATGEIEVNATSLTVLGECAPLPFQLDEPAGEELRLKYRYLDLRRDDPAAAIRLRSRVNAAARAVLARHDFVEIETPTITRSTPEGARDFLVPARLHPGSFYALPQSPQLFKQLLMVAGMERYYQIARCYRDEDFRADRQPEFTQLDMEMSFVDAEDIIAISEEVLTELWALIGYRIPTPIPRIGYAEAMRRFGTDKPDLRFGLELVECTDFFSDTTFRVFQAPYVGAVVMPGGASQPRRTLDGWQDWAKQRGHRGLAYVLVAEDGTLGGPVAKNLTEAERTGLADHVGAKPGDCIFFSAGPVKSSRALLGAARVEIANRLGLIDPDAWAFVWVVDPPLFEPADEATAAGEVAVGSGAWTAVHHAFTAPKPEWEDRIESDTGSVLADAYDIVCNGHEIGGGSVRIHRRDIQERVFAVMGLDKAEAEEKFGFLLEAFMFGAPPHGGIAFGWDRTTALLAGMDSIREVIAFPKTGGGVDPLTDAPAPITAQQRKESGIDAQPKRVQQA
# [2] = molecular target: Shiga toxin 2 (Escherichia coli O157:H7) (UniProt P09385+P09386); experiment: E. coli 0.157:H7 Shiga Toxin SOP - stx2 screening assay; type: functional; parameters: scale not given: direction of the effect not stated beside the values; settings: 30 µM
Structure (SMILES),Percent Effect [1] [%],Percent Effect [2] [%]
CC(=O)N1CCCCC1c1cc(C(=O)N2CCOCC2)[nH]n1 (centres undefined),-0.551,15.2
CCn1cc(C(=O)NCc2csc(Br)c2)cn1,-3.16,6.72
Cn1cc(NC(=O)Cn2c(CS(C)(=O)=O)nc3ccccc32)cn1,-0.299,1.48
CN(C)c1cc(CNC(=O)c2ccc(=O)[nH]n2)ccn1,-3.92,-29.1
CC1CN(c2ccc(CNC(=O)c3ccn(C)c(=O)c3)cn2)CCO1 (centres undefined),-6.51,-19.6
Cc1noc([C@@H]2C[C@H]3OCC[C@H]3N(S(C)(=O)=O)C2)n1,-0.616,-25.2
CC(C)Oc1cccc(C(=O)C2CCCN(C(=O)c3ccccn3)C2)c1 (centres undefined),-1.79,6.16
CCS(=O)(=O)N1CCc2c(CN(C)Cc3ccco3)cncc2C1,-0.0582,-1.96
CC(C)CN1Cc2c(C(=O)N(C)C)ncn2-c2ccccc2S1(=O)=O,-2.86,4.89
CSCC[C@H](N)C(=O)NCc1cc2n(n1)CCCN(C1CCCCC1)C2,-6.77,5.19
COCC1CN(C(=O)c2cccn2C)Cc2nccn2C1 (centres undefined),-0.897,-15.6
CNS(=O)(=O)c1cccc(C(C)NCc2nccn2C(C)C)c1 (centres undefined),-2.07,-29.6
O=C1CCC2(CCN(c3ncc(F)cn3)CC2)N1CCN1CCCC1,1.53,-1.87
COc1ccc(CN2C[C@H]3CC[C@](O)(c4ccc(C)cn4)[C@H]3C2)c(F)c1,2.93,14.7
CSc1ccc(C(CN)N2CCc3sccc3C2)cc1 (centres undefined),-1.53,-31.4
O=C(NCCCN1CCCC1)c1n[nH]c(=O)c2ccccc12,-3.43,-6.83
CC(C)(O)CN1CCN(C(=O)c2cccnc2O)CC1,-6.95,9.08
Cc1cnn(CCC(=O)N2CCCC(c3cc(C(N)=O)[nH]n3)C2)c1 (centres undefined),-2.86,-13.8
O=C1[C@H]2CN(Cc3nccs3)C[C@H]2CN1c1ccsc1,5,1.38
O=C1COC2(CCN(Cc3ccoc3)CC2)CN1c1ccsc1,4.25,-18.4
O=C1[C@H]2CN(CC3CC3)C[C@H]2CN1Cc1cccc(F)c1,1.33,-1.04
O=C(CCOc1cccc(F)c1)N1CCCC(n2cncn2)C1 (centres undefined),-2.92,5.88
Cc1nc(C)n(C2CCCN(C(=O)CCCn3ccnc3)C2)n1 (centres undefined),-0.127,-12.7
O[C@H]1CCN(Cc2ccoc2)[C@H]1Cc1cccnc1,6.58,-6
Cc1cnn(CCNCc2ccccc2OCc2cccnc2)c1,4.5,-8.49
COc1c(C2CCCN2C(=O)c2c[nH]c3ncccc23)c(C)nn1C (centres undefined),-1.25,-20.6

Structure (SMILES),Percent Effect [1] [%],Percent Effect [2] [%]
CSCCCN1CCCC1c1noc(C)n1 (centres undefined),1.68,11.3
CCc1noc(C(C)N2CCOCC2)n1 (centres undefined),-10.8,6.48
O=C(Cn1cccnc1=O)NC(Cc1ccsc1)c1ccccn1 (centres undefined),-3.14,-4.55
Cc1nc(CN(C)C2CCN(CCCOc3ccccc3)C2)no1 (centres undefined),2.8,-39.6
Cc1cc(O)nc(C2CCCN(Cc3ccncc3)C2)n1 (centres undefined),1.35,11.8
COc1c(CNC2CCSc3ccc(F)cc32)c(C)nn1C (centres undefined),0.879,-10.4
Cc1nc(CNCC2CN(C)CCO2)cs1 (centres undefined),-3.4,-38.1
COC(=O)C(C)(C)NC(=O)C1CC(=O)N(C)C1 (centres undefined),-1.62,-22.5
NS(=O)(=O)CCNC(=O)C1(c2ccc(Br)cc2)CC1,1.66,-28.2
CC(C)n1c(C2CCCN(CCS(C)(=O)=O)C2)nc2ccccc21 (centres undefined),0.943,17.6
Cc1ccc(NC2CCN(C(=O)c3ccsc3)CC2)nn1,-2.79,-2.79
Cc1cccc(-n2cc(C(=O)N3CCn4c(C)nnc4C3)nn2)c1,-2.42,-92.9
Cn1cc(C(=O)NC2CCN(C(=O)NCCSC(F)(F)F)CC2)cn1,0.597,-30.6
Cn1cc(C2CCCN2Cc2csc(-c3ccsc3)n2)cn1 (centres undefined),7.77,-5.27
COCCNC(=O)C1(c2ccccc2C)CCOCC1,-1.82,19.2
CCCn1ncc2c(C(=O)Nc3cnn(CC)c3C)cc(C3CC3)nc21,-1.49,-0.924
CN(C)S(=O)(=O)N1CCC(Oc2cnccn2)CC1,-9.05,-9.23
Cc1n[nH]c(C)c1NC(=O)CN1CCOC(Cn2cccn2)C1 (centres undefined),-0.605,31.6
Cc1ccc(=O)n(CC2(O)CCN(Cc3ccsc3)CC2)n1,-3.38,12.7
O=C(c1cccc(=O)[nH]1)N(Cc1ccsc1)CC1CCCO1 (centres undefined),0.0781,-11.1
O=C(Cc1ccsc1)N1C[C@@H]2CN(Cc3ccoc3)CCO[C@@H]2C1,-1.48,-6.92
COc1cccc(-n2c(C)cc(C(=O)NS(C)(=O)=O)c2C)c1,-1.31,4.7
CN(C)CC(=O)N1C[C@@H]2CC[C@H](Oc3ccccc3Cl)[C@@H]2C1,1.77,12.4
O=C(NCc1cc[nH]n1)NCC(c1ccccc1Cl)N1CCCC1 (centres undefined),5.68,4.8
COCC1CC2(CCN(Cc3ccc(OC)cc3)CC2)CN1C(C)C (centres undefined),-1.24,1.66
CSc1ccccc1CN1CCn2nc(CNC(C)=O)cc2C1,6.15,-66.1
